# Source: PubChem BioAssay (NCATS)
# Inconclusive results are not listed. A call without a number means that no potency is given here. Activity calls are given as the source filed them. Unless noted, calls follow the shape of the dose curve; as a rule, active = well fitted curve in the direction sought with a large enough effect; inconclusive = small, poorly fitted or top-dose-only effect, or another doubt; inactive = no such curve, though single readings can be large; an effect the other way counts as inactive or inconclusive.
# How the values were obtained:
# [1] = qHTS Assay for Lipid Storage Modulators (AID 1519; calls by dose curve); conditions: Drosophila S3 cells, BODIPY lipid droplet/cell ratio, laser cytometry, cells loaded with oleic acid; for activity change, negative = inhibition: at 57.5 µM (top of the series)
# Method in brief: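 Cells seeded at 5,000 per well were treated with compounds over a concentration series and loaded with oleic acid (400 uM, as added). Lipid droplet fluorescence (488 nm excitation, 500-530 nm channel) was read by laser-scanning cytometry and normalized to 20 uM Triacsin C.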
# [2] = target: ATP-dependent 6-phosphofructokinase (Trypanosoma brucei brucei) (UniProt O15648); assay: qHTS Assay to Find Inhibitors of T. brucei phosphofructokinase: hit validation (AID 492961);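 also: luminescence reports ADP formed as PFK phosphorylates fructose-6-phosphate with ATP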
# Sequence of ATP-dependent 6-phosphofructokinase (Trypanosoma brucei brucei) (O15648 whole entry, looked up): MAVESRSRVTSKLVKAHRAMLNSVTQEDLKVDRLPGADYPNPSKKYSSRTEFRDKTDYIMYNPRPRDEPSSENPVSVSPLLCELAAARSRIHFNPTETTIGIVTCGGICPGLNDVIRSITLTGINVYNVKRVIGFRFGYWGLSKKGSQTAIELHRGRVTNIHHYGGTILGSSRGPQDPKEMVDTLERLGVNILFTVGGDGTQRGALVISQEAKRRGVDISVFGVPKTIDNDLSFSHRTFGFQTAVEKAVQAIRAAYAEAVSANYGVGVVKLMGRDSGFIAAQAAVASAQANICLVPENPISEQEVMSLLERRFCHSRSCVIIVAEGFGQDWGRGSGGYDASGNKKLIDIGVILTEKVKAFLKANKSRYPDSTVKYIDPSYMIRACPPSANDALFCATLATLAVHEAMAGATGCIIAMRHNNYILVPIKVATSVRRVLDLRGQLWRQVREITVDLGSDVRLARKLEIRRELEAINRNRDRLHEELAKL
# Method in brief: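 ADP-Glo luminescence read-out of ADP formed by 1.25 nM PFK from 0.1 mM ATP and 0.5 mM F6P (TEA pH 8.0, 45 min, RT). Compounds titrated; activity normalized to no-enzyme and full-enzyme controls.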
# [3] = target: Ubiquitin carboxyl-terminal hydrolase 1 (Homo sapiens) (UniProt O94782); assay: Inhibitors of USP1/UAF1: Pilot qHTS (AID 504865);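 also: rhodamine fluorescence freed from ubiquitin-rhodamine substrate followed over time; top concentration of the series differs between compounds; nearly all actives have a fitted effect of over 35% in size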
# Sequence of Ubiquitin carboxyl-terminal hydrolase 1 (Homo sapiens) (O94782 whole entry, looked up): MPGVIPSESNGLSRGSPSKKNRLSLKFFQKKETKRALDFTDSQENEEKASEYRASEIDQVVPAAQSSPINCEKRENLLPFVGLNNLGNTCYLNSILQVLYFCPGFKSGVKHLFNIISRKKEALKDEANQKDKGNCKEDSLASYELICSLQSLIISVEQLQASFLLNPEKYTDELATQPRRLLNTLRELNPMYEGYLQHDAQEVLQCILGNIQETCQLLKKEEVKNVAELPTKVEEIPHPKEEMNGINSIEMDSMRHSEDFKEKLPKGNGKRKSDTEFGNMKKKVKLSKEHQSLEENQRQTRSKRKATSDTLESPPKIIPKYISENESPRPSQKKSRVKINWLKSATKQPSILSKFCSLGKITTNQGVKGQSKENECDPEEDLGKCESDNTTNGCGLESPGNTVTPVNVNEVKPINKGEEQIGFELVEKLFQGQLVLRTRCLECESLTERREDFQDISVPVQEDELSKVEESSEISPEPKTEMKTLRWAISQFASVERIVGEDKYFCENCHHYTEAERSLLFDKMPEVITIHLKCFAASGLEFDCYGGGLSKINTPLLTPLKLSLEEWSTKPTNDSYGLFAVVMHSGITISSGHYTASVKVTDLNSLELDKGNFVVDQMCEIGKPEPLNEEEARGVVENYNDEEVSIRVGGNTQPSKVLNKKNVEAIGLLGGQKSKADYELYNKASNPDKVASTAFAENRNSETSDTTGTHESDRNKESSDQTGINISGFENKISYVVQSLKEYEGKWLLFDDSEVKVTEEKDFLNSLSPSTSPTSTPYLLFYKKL
# Method in brief: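 USP1/UAF1 complex at 1 nM preincubated 15 min at room temperature with compound, then Ub-Rho substrate added at 150 nM final. Fluorescence (480/540 nm) read kinetically in 50 mM HEPES pH 7.8, 0.5 mM EDTA, 1 mM TCEP, 0.1 mg/ml BSA, 0.01% Tween-20.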
# [4] = target: Luciferin 4-monooxygenase (Photinus pyralis) (UniProt P08659); assay: Biochemical firefly luciferase enzyme assay for NPC (AID 624030);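 also: purified P. pyralis luciferase at 10 nM with luciferin and ATP substrate; nearly all actives have a fitted effect of over 70% in size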
# Sequence of Luciferin 4-monooxygenase (Photinus pyralis) (P08659 whole entry, looked up): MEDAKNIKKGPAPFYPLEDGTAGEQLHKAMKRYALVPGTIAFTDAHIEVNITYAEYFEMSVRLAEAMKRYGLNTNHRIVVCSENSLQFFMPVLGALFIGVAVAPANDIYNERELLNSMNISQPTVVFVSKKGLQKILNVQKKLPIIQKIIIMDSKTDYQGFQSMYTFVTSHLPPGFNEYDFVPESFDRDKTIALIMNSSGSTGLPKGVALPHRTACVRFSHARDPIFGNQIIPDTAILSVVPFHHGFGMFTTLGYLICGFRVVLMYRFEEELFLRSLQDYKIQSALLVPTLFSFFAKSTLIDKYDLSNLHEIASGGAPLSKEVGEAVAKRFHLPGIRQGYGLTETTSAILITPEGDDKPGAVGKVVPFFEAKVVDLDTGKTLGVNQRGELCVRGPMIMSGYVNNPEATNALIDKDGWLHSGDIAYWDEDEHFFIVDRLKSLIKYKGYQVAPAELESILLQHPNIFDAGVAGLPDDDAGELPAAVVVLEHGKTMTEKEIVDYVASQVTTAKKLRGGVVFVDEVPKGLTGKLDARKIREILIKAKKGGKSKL
# Method in brief: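 Direct inhibition of firefly luciferase enzyme (10 nM final, 50 mM Tris Acetate) assessed by luminescence within 5 minutes. Percent activity scaled between DMSO and PTC124 positive control, with concentration-effect curves classified by fit quality and response.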
# [5] = qHTS profiling for inhibitors of Plasmodium falciparum proliferation (AID 504749); also: potency is read from the fitted curve at half-maximal effect; as to all read-outs here: nearly all actives have a fitted effect of over 60% in size; conditions: P. falciparum in erythrocytes, SYBR Green DNA, 72 h; for activity, negative = inhibition: at 28.7 µM (top of the series)
# Method in brief: (§1)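 Infected RBCs, 0.3% parasitemia/2.5% Hct final; cpd 72 h, 37 C, 5% CO2; lysis buffer with saponin/triton/SYBR Green I, o/n RT dark; FI 485/535; norm. to artemisinin (0.29 uM) and DMSO.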
# 3D7 = assay: as above; conditions: P. falciparum in erythrocytes, SYBR Green DNA, 72 h; series mostly up to 12.8 µM
# Method in brief: as §1
# C2A = assay: as above; conditions: P. falciparum in erythrocytes, SYBR Green DNA, 72 h; series mostly up to 12.8 µM
# Method in brief: as §1
# CP217 = assay: as above; conditions: P. falciparum in erythrocytes, SYBR Green DNA, 72 h; series mostly up to 12.8 µM
# Method in brief: as §1
# CP238 = assay: as above; conditions: P. falciparum in erythrocytes, SYBR Green DNA, 72 h; series mostly up to 12.8 µM
# Method in brief: as §1
# CP262 = assay: as above; conditions: P. falciparum in erythrocytes, SYBR Green DNA, 72 h; series mostly up to 12.8 µM
# Method in brief: as §1
# CP269 = assay: as above; conditions: P. falciparum in erythrocytes, SYBR Green DNA, 72 h; series mostly up to 12.8 µM
# Method in brief: as §1
# CP305 = assay: as above; conditions: P. falciparum in erythrocytes, SYBR Green DNA, 72 h; series mostly up to 12.8 µM
# Method in brief: as §1
# CP325 = assay: as above; conditions: P. falciparum in erythrocytes, SYBR Green DNA, 72 h; series mostly up to 12.8 µM
# Method in brief: as §1
# CP329 = assay: as above; conditions: P. falciparum in erythrocytes, SYBR Green DNA, 72 h; series mostly up to 12.8 µM
# Method in brief: as §1
# DIV30 = assay: as above; conditions: P. falciparum in erythrocytes, SYBR Green DNA, 72 h; series mostly up to 12.8 µM
# Method in brief: as §1
# FAB9 = assay: as above; conditions: P. falciparum in erythrocytes, SYBR Green DNA, 72 h; series mostly up to 12.8 µM
# Method in brief: as §1
# PC49 = assay: as above; conditions: P. falciparum in erythrocytes, SYBR Green DNA, 72 h; series mostly up to 12.8 µM
# Method in brief: as §1
# [6] = measured here: cell count channel max response
# [7] = measured here: lipid channel max response
smiles,measurement,setting,value
Nc1nc2ncc(CNc3ccc(C(=O)NC(CCC(=O)O)C(=O)O)cc3)nc2c(=O)[nH]1 (centres undefined),"activity change, negative = inhibition",[1],5.18% (inactive)
same,max response,[1]; [6],16.9%
same,max response,[1]; [7],24.2%
same,outcome,[2],inactive
same,Potency,[3],inactive
same,Potency,[4],inactive
same,"activity, negative = inhibition",[5]; parasite line A,10.3% (inactive)
same,"activity, negative = inhibition",[5]; parasite line B,16.6% (inactive)
same,Potency,3D7,inactive
same,Potency,C2A,inactive
same,Potency,CP217,inactive
same,Potency,CP238,inactive
same,Potency,CP262,inactive
same,Potency,CP269,inactive
same,Potency,CP305,inactive
same,Potency,CP325,inactive
same,Potency,CP329,inactive
same,Potency,DIV30,inactive
same,Potency,FAB9,inactive
same,Potency,PC49,inactive
O=C1OC(CO)C(O)C(O)C1O (centres undefined),"activity change, negative = inhibition",[1],6.29% (inactive)
same,max response,[1]; [6],17.3%
same,max response,[1]; [7],26.8%
same,outcome,[2],inactive
same,Potency,[3],inactive
same,Potency,[4],inactive
same,"activity, negative = inhibition",[5]; parasite line A,11.9% (inactive)
same,"activity, negative = inhibition",[5]; parasite line B,-2.03% (inactive)
same,Potency,3D7,inactive
same,Potency,C2A,inactive
same,Potency,CP217,inactive
same,Potency,CP238,inactive
same,Potency,CP262,inactive
same,Potency,CP269,inactive
same,Potency,CP305,inactive
same,Potency,CP325,inactive
same,Potency,CP329,inactive
same,Potency,DIV30,inactive
same,Potency,FAB9,inactive
same,Potency,PC49,inactive
COc1ccc2cc1Oc1ccc(cc1)CC1c3c(cc4c(c3Oc3cc5c(cc3OC)CCN(C)C5C2)OCO4)CCN1C (centres undefined),"activity change, negative = inhibition",[1],10.7% (inactive)
same,max response,[1]; [6],5.9%
same,max response,[1]; [7],21%
same,outcome,[2],inactive
same,Potency,[4],inactive
same,Potency,[5]; parasite line A,8.91 µM (active)
same,Potency,[5]; parasite line B,10 µM (active)
same,Potency,3D7,11.2 µM (active)
same,Potency,C2A,11.2 µM (active)
same,Potency,CP217,8.91 µM (active)
same,Potency,CP238,7.08 µM (active)
same,Potency,CP262,8.49 µM (active)
same,Potency,CP269,13.5 µM (active)
same,Potency,CP305,9.53 µM (active)
same,Potency,CP325,12 µM (active)
Cc1cc(O)c(C=O)c2c1C(=O)Oc1c(COC(=O)/C=C/C(=O)O)c(O)c(C(=O)O)c(C)c1O2,"activity change, negative = inhibition",[1],4.28% (inactive)
same,max response,[1]; [6],6.76%
same,max response,[1]; [7],3.61%
CN(C)CCCOC1C(C(O)CO)OC2OC(C)(C)O[C@@H]21 (some centres undefined),"activity change, negative = inhibition",[1],4.25% (inactive)
same,max response,[1]; [6],11.4%
same,max response,[1]; [7],18.7%
same,outcome,[2],inactive
same,Potency,[3],inactive
same,Potency,[4],inactive
same,"activity, negative = inhibition",[5]; parasite line A,6.96% (inactive)
same,"activity, negative = inhibition",[5]; parasite line B,11.3% (inactive)
same,Potency,3D7,inactive
same,Potency,C2A,inactive
same,Potency,CP217,inactive
same,Potency,CP238,inactive
same,Potency,CP262,inactive
same,Potency,CP269,inactive
same,Potency,CP305,inactive
same,Potency,CP325,inactive
same,Potency,CP329,inactive
same,Potency,DIV30,inactive
same,Potency,FAB9,inactive
same,Potency,PC49,inactive
C[C@]12CCC(=O)C=C1CCC1C2C(=O)C[C@]2(C)C1CC[C@]2(O)C(=O)CO (some centres undefined),"activity change, negative = inhibition",[1],-0.346% (inactive)
same,max response,[1]; [6],22.5%
same,max response,[1]; [7],22%
same,outcome,[2],inactive
same,Potency,[3],inactive
same,Potency,[4],inactive
same,"activity, negative = inhibition",[5]; parasite line A,3.27% (inactive)
same,"activity, negative = inhibition",[5]; parasite line B,-0.753% (inactive)
same,Potency,3D7,inactive
same,Potency,C2A,inactive
same,Potency,CP217,inactive
same,Potency,CP238,inactive
same,Potency,CP262,inactive
same,Potency,CP269,inactive
same,Potency,CP305,inactive
same,Potency,CP325,inactive
same,Potency,CP329,inactive
same,Potency,DIV30,inactive
same,Potency,FAB9,inactive
same,Potency,PC49,inactive
CC1(C)SC2C(N3C(=O)C(c4ccccc4)NC3(C)C)C(=O)N2C1C(=O)O (centres undefined),"activity change, negative = inhibition",[1],8.56% (inactive)
same,max response,[1]; [6],12.6%
same,max response,[1]; [7],31%
same,outcome,[2],inactive
same,Potency,[4],inactive
same,"activity, negative = inhibition",[5]; parasite line A,-1.6% (inactive)
same,"activity, negative = inhibition",[5]; parasite line B,9.57% (inactive)
same,Potency,3D7,inactive
same,Potency,C2A,inactive
same,Potency,CP217,inactive
same,Potency,CP238,inactive
same,Potency,CP262,inactive
same,Potency,CP269,inactive
same,Potency,CP305,inactive
same,Potency,CP325,inactive
same,Potency,CP329,inactive
same,Potency,DIV30,inactive
same,Potency,FAB9,inactive
same,Potency,PC49,inactive
CCCC(=O)O[C@]1(C(=O)CO)CCC2[C@@H]3CCC4=CC(=O)CC[C@]4(C)C3C(O)C[C@]21C (some centres undefined),"activity change, negative = inhibition",[1],9.93% (inactive)
same,max response,[1]; [6],7.86%
same,max response,[1]; [7],23.2%
same,outcome,[2],inactive
same,Potency,[3],inactive
same,Potency,[4],inactive
same,"activity, negative = inhibition",[5]; parasite line A,6.2% (inactive)
same,"activity, negative = inhibition",[5]; parasite line B,17.5% (inactive)
same,Potency,3D7,inactive
same,Potency,C2A,inactive
same,Potency,CP217,inactive
same,Potency,CP238,inactive
same,Potency,CP262,inactive
same,Potency,CP269,inactive
same,Potency,CP305,inactive
same,Potency,CP325,inactive
same,Potency,CP329,inactive
same,Potency,DIV30,inactive
same,Potency,FAB9,inactive
same,Potency,PC49,inactive
CCC(CCC(C)C1CCC2C3CC=C4CC(O)CC[C@@]4(C)C3CC[C@@]12C)C(C)C (some centres undefined),"activity change, negative = inhibition",[1],3.18% (inactive)
same,max response,[1]; [6],9.21%
same,max response,[1]; [7],15.1%
same,outcome,[2],inactive
same,Potency,[3],inactive
same,Potency,[4],inactive
same,"activity, negative = inhibition",[5]; parasite line A,-3.58% (inactive)
same,"activity, negative = inhibition",[5]; parasite line B,13.1% (inactive)
same,Potency,3D7,inactive
same,Potency,C2A,inactive
same,Potency,CP217,inactive
same,Potency,CP238,inactive
same,Potency,CP262,inactive
same,Potency,CP269,inactive
same,Potency,CP305,inactive
same,Potency,CP325,inactive
same,Potency,CP329,inactive
same,Potency,DIV30,inactive
same,Potency,FAB9,inactive
same,Potency,PC49,inactive
CN1CC(=O)N=C1N,"activity change, negative = inhibition",[1],4.35% (inactive)
same,max response,[1]; [6],5.89%
same,max response,[1]; [7],9.11%
same,outcome,[2],inactive
same,Potency,[3],inactive
same,Potency,[4],inactive
same,"activity, negative = inhibition",[5]; parasite line A,1.94% (inactive)
same,"activity, negative = inhibition",[5]; parasite line B,0.298% (inactive)
same,Potency,3D7,inactive
same,Potency,C2A,inactive
same,Potency,CP217,inactive
same,Potency,CP238,inactive
same,Potency,CP262,inactive
same,Potency,CP269,inactive
same,Potency,CP305,inactive
same,Potency,CP325,inactive
same,Potency,CP329,inactive
same,Potency,DIV30,inactive
same,Potency,FAB9,inactive
same,Potency,PC49,inactive
Cc1cc(O)c(C=O)c2c1C(=O)Oc1c(C)c(O)c3c(c1O2)C(O)OC3=O (centres undefined),"activity change, negative = inhibition",[1],13.7% (inactive)
same,max response,[1]; [6],7.17%
same,max response,[1]; [7],21%
CCC(C)C(=O)OC1CC(O)C=C2C=CC(C)C(CCC(O)CC(O)CC(=O)O)C21 (centres undefined),"activity change, negative = inhibition",[1],5.21% (inactive)
same,max response,[1]; [6],11.3%
same,max response,[1]; [7],17.6%
same,Potency,[3],inactive
same,Potency,[4],inactive
same,"activity, negative = inhibition",[5]; parasite line A,-1.64% (inactive)
same,"activity, negative = inhibition",[5]; parasite line B,-21.8% (inactive)
same,Potency,3D7,inactive
same,Potency,C2A,inactive
same,Potency,CP217,inactive
same,Potency,CP238,inactive
same,Potency,CP262,inactive
same,Potency,CP269,inactive
same,Potency,CP305,inactive
same,Potency,CP325,inactive
same,Potency,CP329,inactive
same,Potency,DIV30,inactive
same,Potency,FAB9,inactive
same,Potency,PC49,inactive
